Source: PubChem BioAssay (NCATS)
A number with no mark means an inactive call. A call without a number means that no potency is given here. Active and inactive are the calls of the source. The call rests on the fitted dose curve; in most records, active means well fitted inhibition curve with a large enough effect; inconclusive means small, poorly fitted or top-dose-only effect; inactive means flat fitted curve, though single readings scatter.

The compounds below were run on Nanoluciferase (engineered Oplophorus gracilirostris luciferase) (assay: Primary Nanoluciferase (NLuc) qHTS assay for identification of artifact compounds. (AID 1845222;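 on activity, negative = inhibition: NLuc secreted into diluted conditioned medium of S16 cells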)). Settings: NLuc-conditioned medium, Nano-Glo luminescence, 5 min; series mostly up to 54.1 µM.
Summary of the method: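 NLuc from S16 cell medium (1:55) plus test compounds, 15 min, room temperature. Luminescence after Nano-Glo (1:100) addition, 5 min.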
Potency means the concentration at half of the fitted maximal effect.

| SMILES | Potency | activity, negative = inhibition |
| --- | --- | --- |
| CC(C)(C)c1ccc(NC(=O)N2CCN(c3ncccc3Cl)CC2)cc1 | inactive |  |
| O=C(Nc1ccccc1)N1CCC(Cc2cnc3ccccc3c2)CC1 | inactive |  |
| C=C1C(=O)O[C@H]2C[C@@H](C)[C@@H]3CCC(=O)[C@@]3(C)C[C@H]12 | inactive |  |
| C=C1C(=O)OC2/C=C(\C)CC3C=C(CC/C=C(\C)CCC12)C(=O)O3 (stereo not given) | inactive |  |
| COc1cc(C(C)=O)c(OC)c2c1OC(C)(C)C=C2 | inactive |  |
| C=CCc1ccc(OC(C)Cc2ccc(OC)c(OC)c2)c(OC)c1 (stereo not given) | inactive |  |
| C=C1C(=O)O[C@@H]2[C@H]3C(C)=CC(=O)C3=C(C)CC[C@@H]12 | inactive |  |
| Cc1ccc(OC[C@H](O)[C@H](C)NC(C)C)c2c1CCC2 | inactive |  |
| O=C(NCCCn1ccnc1)c1cc(-c2ccco2)on1 | inactive |  |
| O=C(COc1ccc2ccccc2c1Br)Nc1cccnc1 | inactive |  |
| CC(=O)O[C@@H]1CC2C(/C=C(\C)C(=O)[C@@]3(O)C[C@@H](C)[C@H](OC(=O)c4ccccc4)C3/C=C/1C)C2(C)C (stereo not given in full) | inactive |  |
| C/C=C(/C)C(=O)O[C@@H]1C[C@@H](OC(=O)CC(C)C)C2(C)C3C(=O)C=C(C)C2C3C1(C)C (stereo not given in full) | inactive |  |
| C=C(C)C(=O)OC1CC2(C)OC(=CC2=O)C(=C)CC2OC(=O)C(=C)C12 (stereo not given) | inactive |  |
| C/C=C(/C)C(=O)OC1C=C2C3C(C)C(C)C(OC(=O)C(C)C(C)O)CC3(C)CCC2(C)C2(C)CC(OC(C)=O)C3C(C)(C)C(O)C(=O)CC3(C)C12 (stereo not given) | inactive |  |
| C=C1C(=O)O[C@@H]2C[C@H](C)C3=CC(=O)[C@H](O)[C@@]3(C)C[C@H]12 | inactive |  |
| C=CC(=O)Nc1cccc(Nc2nc(Nc3ccc(NC4CN(CCF)C4)cc3OC)ncc2C(F)(F)F)c1 | inactive |  |
| O=C(O)c1ccc(S(=O)(=O)N(Cc2ccc(OC(F)(F)F)cc2)c2ncc(C(F)(F)F)cc2Cl)cc1 | inactive |  |
| O=C(NC[C@H]1CN(c2ccc(N3CCOCC3=O)cc2)C(=O)O1)c1ccc(Cl)s1 | inactive |  |

| SMILES | Potency | activity, negative = inhibition |
| --- | --- | --- |
| C=CC(=O)Nc1cc(-n2c(=O)ccc3cnc4ccc(-c5ccc(NS(C)(=O)=O)cc5)cc4c32)ccc1C | inactive |  |
| Cn1cc(-c2ccc(S(=O)(=O)n3ccc(/C=C/C(=O)Nc4ccccc4N)c3)cc2)cn1 | inactive |  |
| O=C(Nc1ccnc(NC(=O)C2CC2)c1)c1c(Cl)cccc1Cl | inactive |  |
| C[C@@H]1O[C@@H](O[C@H]2[C@@H](OC(=O)[C@]34CCC(C)(C)CC3C3=CCC5[C@@]6(C)C[C@H](O)[C@H](O[C@@H]7O[C@H](CO)[C@@H](O)[C@H](O)[C@H]7O[C@@H]7OC[C@@H](O)[C@H](O)[C@H]7O)[C@@](C)(C(=O)O)C6CC[C@@]5(C)[C@]3(C)CC4)OC[C@H](O)[C@@H]2O)[C@H](O)[C@H](O)[C@H]1O[C@@H]1OC[C@@H](O)[C@H](O)[C@H]1O (stereo not given in full) |  | 3.4% [at 11.6 µM] |
| O=S(=O)(c1ccccc1)N(CC(F)(F)F)c1ccc(C(O)(C(F)(F)F)C(F)(F)F)cc1 | inactive |  |
| FC(F)(F)c1ccc(/C=C/c2nc(COc3ccc(CCCCn4ccnn4)cc3)co2)cc1 | inactive |  |
| CC(=O)OC(C)(C)/C=C/C(=O)[C@](C)(O)[C@H]1C(O)C[C@@]2(C)[C@@H]3CC=C4[C@@H](C=C(O[C@@H]5O[C@H](CO)[C@@H](O)[C@H](O)[C@H]5O)C(=O)C4(C)C)[C@]3(C)C(=O)C[C@]12C (stereo not given in full) | inactive |  |
| Cc1ccc(S(=O)(=O)N2CCC[C@H]2c2ccc(F)cc2)cc1 | inactive |  |
| C=C1C(=O)OC2C(OC(=O)C=C(C)C)C(C)=C3C(=O)C=C(C)C3C(O)C12 (stereo not given) | 7.4 µM (active) |  |
| Nc1c(S(=O)(=O)c2ccccc2)c2nc3ccccc3nc2n1-c1ccc(F)cc1 | inactive |  |
| N#Cc1cccc(C(=O)Nc2cc(-c3ccccc3)nn2-c2ccccc2)c1 | inactive |  |
| Cc1ccc(C(=O)Nc2ccc(CN3CCN(C)CC3)c(C(F)(F)F)c2)cc1C#Cc1cnc2[nH]ncc2c1 | inactive |  |
| O=C(Nc1ccc(C(F)(F)F)cn1)N1CCN(c2ncccc2C(F)(F)F)CC1 | inactive |  |
| CC1=C(C(=O)Nc2cc(Cl)ccc2Cl)C(c2ccco2)C2=C(CCCC2=O)N1 (stereo not given) | inactive |  |
| COc1ccc(C(=O)Nc2c(Cl)cncc2Cl)cc1OC1CCCC1 | inactive |  |
| C=C1CC[C@@H](O)[C@]2(C)C[C@H]3OC(=O)C(=C)[C@H]3CC12 (stereo not given in full) | inactive |  |
| O=S(=O)(c1ccc(Cl)cc1)N1CCN(c2ccnc3cc(Cl)ccc23)CC1 | inactive |  |
